Records with an inconclusive call do not appear. The source made the active and inactive calls. Calls follow the shape of the dose curve; as a rule, active = well fitted cell-killing curve with a large enough effect; inconclusive = small, poorly fitted or top-dose-only effect, or effect the other way; inactive = no such curve, though single readings can be large or run the other way.
Potency is read from the fitted curve at half-maximal effect.

This test in a line: Quantitative High-Throughput drug screen in 47 multiple myeloma cell lines against the NCATS MIPE library collection: KHM11_PLB cell viability assay (AID 1918962). Also: nearly all actives have a fitted effect of over 35% in size. The following applies: KHM11 myeloma cell viability, CellTiter-Glo ATP luminescence, 48 h; series mostly up to 45.8 µM. An excerpt:
PI: Beverly A. Mock Ph.D.
Laboratory of Cancer Biology and Genetics,
Center for Cancer Research, National Cancer Institute,
National Institute of Health, Bethesda, Maryland
Drug resistance and disease progression are common in multiple myeloma (MM) patients, underscoring the need for new therapeutic combinations. […] We hypothesized that effective combinations would reduce MYC expression and enhance p16 activity. […] These preclinical data identify potentially useful drug combinations for evaluation in drug-resistant MM and reveal potential mechanisms of combined drug sensitivity.
Described herein is the primary MIPE qHTS used to cherrypick compounds. Validated compounds were then further tested for potential synergistic activiy.
[1] Peat TJ, Gaikwad SM, Dubois W, Gyabaah-Kessie N, Zhang S, Gorjifard S, Phyo Z, Andres M, Hughitt VK, Simpson RM, Miller MA, Girvin AT, Taylor A, Williams D, D'Antonio N, Zhang Y, Rajagopalan A, Flietner E, Wilson K, Zhang X, Shinn P, Klumpp-Thomas C, McKnight C, Itkin Z, Chen L, Kazandijian D, Zhang J, Michalowski AM, Simmons JK, Keats J, Thomas CJ, Mock BA. Drug combinations identified by high-throughput screening promote cell cycle transition and upregulate Smad pathways in myeloma. Cancer Lett. 2023 Aug 1;568:216284. doi: 10.1016/j.canlet.2023.216284. Epub 2023 Jun 24. PMID: 37356470; PMCID: PMC10408729.
SEQUENCE No. (e.g., 1, 2, 3, etc.); […] (e.g., Cells, Incubation, Reagent, etc.); VALUE and DESCRIPTION.
1; Cells; 5 uL; white, solid bottom 1536-well Greiner assay plate.
2; Compounds; 23 nL; Kalypsis pin tool (Wako USA) equipped with a 1536-well pin head to transfer to the assay plates.
3; Incubation; 48 hours; 37C incubation.
4; Reagent;5uL; CellTiter Glo (Promega).
5; Detector; 425V; Luminescence; Viewlux PerkinElmer.
NOTES (numbers refer to Sequence numbers above)
1. The cell-based screening methods employed in this study were like those previously published. Briefly, the corresponding myeloma cell lines were screened in 1,536-well plates with 500 cells, 5-uL per well for inhibition of cell viability (assessed by measuring ATP levels with CellTiterGlo).
2. NCATS MIPE 4.0 library of approved and investigational drugs were added using the Kalypsis pin tool. Wells treated with DMSO only for 100% viability and media only wells for 0% viability were used as controls.
3. The assay plates were covered and incubated for 48 hours in a 37C, 5% CO2 incubator with controlled humidity.
4. After 48 hours, CellTilter-GloTM luminescent substrate mix (Promega) reagent was added to the assay plate and plates we incubated for 5 min at room temperature.
5. Signal was measured as median relative luminescence units on a ViewLux (PerkinElmer) multiplate reader.
[1] Heske CM, Davis MI, Baumgart JT, Wilson K, Gormally MV, Chen L, Zhang X, Ceribelli M, Duveau DY, Guha R, Ferrer M, Arnaldez FI, Ji J, Tran HL, Zhang Y, Mendoza A, Helman LJ, Thomas CJ. Matrix Screen Identifies Synergistic Combination of PARP Inhibitors and Nicotinamide Phosphoribosyltransferase (NAMPT) Inhibitors in Ewing Sarcoma. Clin Cancer Res. 2017 Dec 1;23(23):7301-7311. doi: 10.1158/1078-0432.CCR-17-1121. Epub 2017 Sep 12. PMID: 28899971; PMCID: PMC6636827.
On the technique in general: Cellular ATP, detected with luciferase, serves as a proxy for viable cell number.
Regarding `NC[C@@H]1O[C@@H](O[C@H]2[C@@H](O)[C@H](O[C@@H]3[C@@H](O)[C@@H](N)C[C@H](N)[C@H]3O[C@H]3O[C@H](CN)[C@@H](O)[C@@H](O)[C@H]3N)O[C@H]2CO)[C@H](N)[C@@H](O)[C@@H]1O`, the Potency entry was “inactive”. Consider `O=C1c2ccccc2-[n+]2ccc3c([nH]c4ccccc43)c21`, for which the Potency was 2.35 µM (active). For `O=C1C[C@@H](c2ccc(O)cc2)Oc2cc(O)cc(O)c21`, the Potency result is “inactive”.

Consider `COc1cc2nc(-c3ccc(N4CCN(C)CC4)cc3)nc(NCCN3CCOCC3)c2cc1OC`, for which the Potency is 0.235 µM (active).

Regarding `CC(=O)N(C)C1(c2ccccc2)CCN(CCC[C@]2(c3ccc(Cl)c(Cl)c3)CCCN(C(=O)c3ccccc3)C2)CC1`, the Potency is 16.6 µM (active). `Oc1ccc(C2CCN(c3ccnc4ccccc34)CC2)cc1O`: the Potency was 8.33 µM (active). As to `O=C(Nc1ccccc1Br)N[C@@H]1CCN(c2ccc(C(F)(F)F)cn2)C1`, the Potency was 14.8 µM (active).

Consider `COc1cccc(-c2cc(=O)c3ccccc3o2)c1N`, for which the Potency is 5.26 µM (active). The same measure for `Cc1nc(N)sc1-c1ccnc(Nc2ccc(N3CCOCC3)cc2)n1`: 6.62 µM (active); for `Nc1ncnc2c1nc(Cl)n2[C@@H]1O[C@H](CO)[C@@H](O)[C@@H]1O`: 6.62 µM (active). The same measure for `C=C1C(=O)[C@@]23C(CC[C@@H]1[C@H]2O)[C@@]12CO[C@]3(O)[C@@H](O)[C@@H]1C(C)(C)CC[C@@H]2O` (stereo not given in full): 5.26 µM (active); for `O=c1cc(-c2ccccc2)oc2cc(O)cc(O)c12`: “inactive”. As for `COc1cc(O)c2c(c1)C(=O)c1cc(C)cc(O)c1C2=O`, the entry is “inactive”; as for `C[C@]12CCC3c4ccc(O)cc4CCC3C1CCC2=O` (stereo not given in full), “inactive”; as for `COc1cccc([C@@H](C)NCCCc2ccccc2Cl)c1`, “inactive”. Turning to `CN(C)c1cc(NC(=O)CNC(C)(C)C)c(O)c2c1C[C@@H]1C[C@H]3[C@H](N(C)C)C(=O)C(C(N)=O)=C(O)[C@@]3(O)C(=O)C1=C2O`, the Potency result is “inactive”.

Consider `CCOC(=O)O[C@]1(C(=O)OCCl)CC[C@@H]2[C@H]3CCC4=CC(=O)C=C[C@]4(C)[C@@H]3[C@@H](O)C[C@@]21C`, for which the Potency result was “inactive”. As for `CC(C)OC(=O)C(C)(C)Oc1ccc(C(=O)c2ccc(Cl)cc2)cc1`, the figure is 26.4 µM (active); as for `CC(=O)Nc1ccc([C@H](C)C(=O)Nc2ncc(C(C)C)s2)cc1`, 4.69 µM (active).

On to `CC(=O)OC1C(C)OC(Oc2c(-c3ccc(O)cc3)oc3cc(O)cc(O)c3c2=O)C(O)C1OC(C)=O` (stereo not given), for which the Potency entry is “inactive”. As for `COc1ccc(-c2cc(=O)c3c(O)cc(O)cc3o2)cc1O`, the figure is 10.5 µM (active); as for `CC(C)(C)c1cc(C(=O)O)c(NC(=O)Nc2ccc3[nH]ncc3c2)s1`, “inactive”; as for `CC=C(C)C(=O)O[C@H]1C(C)=C[C@]23C(=O)[C@@H](C=C(CO)[C@@H](O)[C@]12O)[C@H]1[C@@H](C[C@H]3C)C1(C)C`, 3.72 µM (active). As for `CC(C)[C@H](CO)Nc1nc(Nc2ccc(C(=O)O)c(Cl)c2)c2ncn(C(C)C)c2n1`, the figure is 0.0148 µM (active). Take `C=C1C(=O)OC(CCCCCCCC)C1C(=O)O` (stereo not given): the Potency entry is “inactive”. Regarding `CCS(=O)(=O)N1CC(CC#N)(n2cc(-c3ncnc4[nH]ccc34)cn2)C1`, the Potency was 11.8 µM (active). The same measure for `COCCOc1nc(-c2ccc(Cl)c(Cl)c2)n(-c2ccc(NC(=O)CCl)cc2)n1`: 11.8 µM (active); for `CCc1ccc(C=C2SC(=S)NC2=O)cc1`: “inactive”; for `Cc1ccc(C(=O)Nc2cccc(C(F)(F)F)c2)cc1Nc1nc(-c2cccnc2)nc2c1cnn2C`: 13.2 µM (active). For the compound `CN1[C@@H]2CCC[C@@H]1CC(NC(=O)c1nn(C)c3ccccc13)C2` (stereo not given in full), the Potency entry was “inactive”. The same measure for `CC(C)C[C@H](CC(=O)O)C(=O)N[C@@H](Cc1c[nH]c2ccccc12)C(=O)N[C@@H](C)c1ccccc1`: “inactive”. The same measure for `COc1ccc(C2Sc3ccccc3N(CCN(C)C)C(=O)C2OC(C)=O)cc1` (stereo not given): “inactive”; for `CCOc1ccc(Nc2nc(-c3c(C)nc4ccccn34)cs2)cc1`: 0.0743 µM (active); for `NC(=O)[C@@H](CCC(F)(F)F)N(Cc1ccc(-c2ncon2)cc1F)S(=O)(=O)c1ccc(Cl)cc1`: “inactive”. As for `OC[C@H]1O[C@@H](n2cnc3c2NC=NC[C@@H]3O)C[C@H]1O`, the entry is “inactive”. Take `CN1CCN(CCOc2cc(OC3CCOCC3)c3c(Nc4c(Cl)ccc5c4OCO5)ncnc3c2)CC1`: the Potency is 18.7 µM (active).

For `O=C(OCC#CCSc1nnc(-c2cccc3ccccc23)o1)c1cc2ccccc2s1`, the Potency result was “inactive”.

Consider `CCCCCN(C)CCC(O)(P(=O)(O)O)P(=O)(O)O`, for which the Potency entry was “inactive”. As for `O=C1NC(=O)C(=Cc2ccc3c(c2)OC(F)(F)O3)S1`, the figure is 13.2 µM (active); as for `Oc1ccc(C2=Cc3ccc(O)cc3OC2)cc1`, 5.26 µM (active).

Source of the values: PubChem BioAssay (NCATS).
